± gives the standard deviation of the averaged measurements.
Test system: AmpC beta-lactamase (E. coli)
Assay: AmpC inhibition relative to DMSO; higher = more inhibition
Description: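 Aggregation counter-screen: inhibition of E. coli AmpC beta-lactamase (5 nM, nitrocefin substrate, 50 mM sodium phosphate pH 7.0, RT, 5 min) by KAT inhibitors at 4, 11, 33 and 100 uM, with or without 0.01% Triton X-100. Percent inhibition is relative to DMSO controls. Four technical replicates.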

[1] = 4 µM, detergent: 0.01% Triton X-100
[2] = 11 µM, detergent: 0.01% Triton X-100
[3] = 33 µM, detergent: 0.01% Triton X-100
[4] = 100 µM, detergent: 0.01% Triton X-100
[5] = 100 µM, detergent: no detergent

Row | SMILES | AmpC inhibition [1] [%] | AmpC inhibition (4 µM, detergent: no detergent) [%] | AmpC inhibition [2] [%] | AmpC inhibition (11 µM, detergent: no detergent) [%] | AmpC inhibition [3] [%] | AmpC inhibition (33 µM, detergent: no detergent) [%] | AmpC inhibition [4] [%] | AmpC inhibition [5] [%]
1 | CC(=O)c1c(O)c(C)c(O)c(Cc2c(O)c3c(c(C(=O)C=Cc4ccccc4)c2O)OC(C)(C)C=C3)c1O | 0.746 ± 2.2 | 3.59 ± 4.4 | 5.76 ± 7.3 | 41 ± 3.5 | -0.691 ± 4 | 73.8 ± 1.6 | 7.83 ± 5.4 | 82.1 ± 1.2
2 | Cc1cc2c(C(C)C)c(O)c(O)c(C=O)c2c(O)c1-c1c(C)cc2c(C(C)C)c(O)c(O)c(C=O)c2c1O | -0.343 ± 1.1 | 0.793 ± 12 | 4.76 ± 2.2 | -3.81 ± 3.7 | -3 ± 5.7 | -7.04 ± 18 | 6.4 ± 5.5 | 32.1 ± 2.7
3 | O=C(/C(C(N1CC2=CC=CC=C2)=O)=C/C3=C(C)C=C(O)C=C3C)N(CC4=CC=CC=C4)C1=O | 4.49 ± 6.9 | 2.08 ± 1.8 | 3.45 ± 13 | 29.6 ± 8.8 | 10.9 ± 3.2 | 65.9 ± 6.2 | 14.8 ± 0.9 | 84.9 ± 8.3

— the supplement of paper PMC10011410
